# Screens (PubChem BioAssay)
# Sampled rows, rich in hits. Any-hit rate of the full collection: about 4.9%.
# Calb FLC: affects C. albicans growth with fluconazole. C. albicans CaCi-2 (fluconazole-resistant clinical isolate) + fluconazole, Alamar Blue growth, 48 h. growth inhibition, % (concentration not given with the values). actives 0.57% (n = 300,000). AID 1979;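 active = growth inhibition above about 58% in most replicates, limit read from the data, passing the limit was not always enough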;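 note: all wells also contain fluconazole at 8 µg/ml as a sub-toxic cotreatment; 0% = median of DMSO wells and 100% = median of geldanamycin control wells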
# Mdm2-MdmX inh: disrupts the human Mdm2-MdmX interaction. actives 3% (n = 330,000). inhibition, % at 8 µM. SaOS-2 split-luciferase Mdm2/MdmX complementation, luminescence. O15151+Q00987;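 active = inhibition of at least 50% at 8 µM in the primary screen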
# PP1 inh: blocks human PP1-alpha phosphatase, a PP5 counter-screen | purified PP1alpha, OMFP fluorescence | inhibition, % at 6.7 µM | AID 2235 | actives 0.9% (n = 320,000);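 active = inhibition above the mean inhibition of all tested compounds plus 3 SD, computed separately for each screening campaign, cut at about 15% in these data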
# Beta cell apopt: beta cell apoptosis inhibition | INS-1E cytokine-induced death, ATP luminescence, 48 h; percent of positive-control rescue, neutral wells zero | protection from apoptosis, % (test concentration not listed) | actives 0.8% (n = 300,000) | AID 435005;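 active = Every replicate reaches about 75%, or at least half do and their mean reaches it too, limit read from the data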;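 note: 0% = cytokine-treated negative control wells and 100% = positive control rescue; higher means more ATP so stronger rescue from cytokine killing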
# CSC inhib: blocks cancer stem cells; cancer stem cell-like cells viability, luminescence; inhibition, % at 7.5 µM; actives 1.1% (n = 300,000); in the data active = inhibition above about 75%; tested in HMLE shEcad cells
# PP5 inh: blocks human protein phosphatase 5 activity; P53041; purified PP5c, OMFP substrate fluorescence; inhibition, % at 6.7 µM; actives 0.18% (n = 320,000); AID 1987;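 active = inhibition above the campaign's mean inhibition across all tested compounds plus 3 SD, cut at about 9.5% in these data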;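 note: 0% = DMSO only and 100% = 100 µM cantharidin control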
# Target sequence (P53041 whole entry, looked up): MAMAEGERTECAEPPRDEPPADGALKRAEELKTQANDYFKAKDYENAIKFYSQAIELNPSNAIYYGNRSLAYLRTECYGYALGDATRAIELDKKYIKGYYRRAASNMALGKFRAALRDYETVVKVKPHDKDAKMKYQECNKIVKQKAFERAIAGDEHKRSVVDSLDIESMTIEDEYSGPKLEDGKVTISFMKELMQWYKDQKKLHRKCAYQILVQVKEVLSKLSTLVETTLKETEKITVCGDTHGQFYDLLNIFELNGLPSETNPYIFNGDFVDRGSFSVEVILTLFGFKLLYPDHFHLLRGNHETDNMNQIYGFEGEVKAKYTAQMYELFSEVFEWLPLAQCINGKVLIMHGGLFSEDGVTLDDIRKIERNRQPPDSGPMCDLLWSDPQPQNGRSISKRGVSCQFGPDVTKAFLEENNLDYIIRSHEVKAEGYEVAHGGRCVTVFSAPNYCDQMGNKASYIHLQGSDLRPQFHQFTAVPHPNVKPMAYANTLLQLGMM
# Mdm2-MdmX conf: human Mdm2/MdmX binding inhibition, confirmed; shares compounds with Mdm2-MdmX inh; luminescent assay; inhibition, % at 8 µM; actives 55% (n = 10,000); AID 489028; in the data active = inhibition above about 40%
# Full FLuc ctr: inhibits full-length luciferase, flagging false Mdm2/MdmX hits. shares compounds with Mdm2-MdmX inh. SaOS-2 full-length luciferase counterscreen, luminescence. inhibition, % at 8 µM. actives 77% (n = 6,200). AID 504607;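 active = mean inhibition at 8 µM reaching about 37%, which flags the compound as non-specific, limit read from the data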;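 note: p53-null SaOS-2 cells with luciferase driven by a doxycycline-inducible promoter; compound on cells about two nights before reading with doxycycline added after day one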
# * hit, by the source's call; u = inconclusive; x = no result given.
SMILES,Calb FLC,Mdm2-MdmX inh,PP1 inh,Beta cell apopt,CSC inhib,PP5 inh,Mdm2-MdmX conf,Full FLuc ctr
Cc1sc2ncnc(N3CCC(C(=O)Nc4nc(-c5cccs5)cs4)CC3)c2c1C,-5.6,86.4*,-6.0,31.0,-1.0,0.9,92.9*,43.4*
O=C(Nc1ccc2c(c1)OCCO2)c1cccc2nc3ccccc3nc12,52.2,77.6*,-0.5,46.4,82.8*,-1.4,57.2*,27.6
CCc1ccc(/C=N/NC(=O)c2cc(-c3ccccc3OC)nc3ccccc23)s1,18.1,24.3,6.5,3.7,x,1.8,x,x
O=C(c1cc(-c2ccc(Br)cc2)nc2ccccc12)N1CCN(c2ccccc2O)CC1,0.0,55.8*,2.7,-2.4,x,4.2,29.6,x
COc1ccc(Nc2nnc(-c3ccc(C)cc3)c3ccccc23)cc1C(=O)N1CCCCC1,41.0,35.6,-0.3,11.6,-6.9,4.1,x,x
COc1ccc(S(=O)(=O)N2CCN(C(=O)c3ccco3)CC2)cc1C(C)(C)C,-3.9,2.9,4.1,-2.7,-19.7,3.0,x,x
COc1cccc(NC(=O)Nc2nnc(CC(=O)NCc3ccccc3)s2)c1,-2.3,55.6*,10.7,-8.6,-18.5,3.6,51.2*,35.1
CCOCCCN(Cc1ccco1)C(=O)c1cc2c(=O)[nH]c3ccc(C)cc3c2s1,-2.1,56.4*,0.0,3.2,x,1.9,33.9,x
CC(=O)Nc1nonc1-c1nc2ccccc2n1C,-24.3,8.8,2.9,1.4,-0.9,-0.3,x,x
O=C(O)C1Sc2[nH]c(=O)sc2C2c3ccc(O)cc3OC(=O)C12 (stereo not drawn),1.9,-34.1,0.3,-1.7,-3.9,2.1,x,x
Cc1cc(SCC(=O)N/N=C/c2ccc(O)cc2O)c(C)cc1Br,100.6*,61.0*,4.6,55.3,96.4*,6.6,65.8*,66.6*
CCOC(=O)c1[nH]c2ccc(F)cc2c1NC(=O)CN1CCN(C/C=C/c2ccccc2)CC1,-1.6,56.6*,4.9,-2.3,38.1,5.3,21.8,x
CCOC(=O)c1[nH]c2c(c1C)C(=O)CC(c1ccc(F)cc1)C2 (stereo not drawn),4.4,58.9*,12.2,37.4,59.9,1.5,54.0*,63.3*
CCN(CC)C(=O)CSC(Nc1ccc(F)cc1)=C(C#N)C#N,-5.8,-0.7,-2.1,-4.7,-0.7,-1.2,x,x
CC(=O)Oc1ccccc1C(=O)Nc1ccccc1,-2.2,9.2,-2.9,-5.9,-3.1,-0.2,x,x
Fc1ccc(CSc2nnc(-c3cnccn3)n2Cc2ccco2)cc1,u,9.1,-1.7,-7.0,-12.1,0.1,x,x
O=C(Nc1cccc(-c2cnc3ccccc3n2)c1)c1cccc(NC(=O)c2ccco2)c1,57.0,68.0*,2.6,13.1,x,2.6,64.8*,88.3*
COC(=O)C1=C(C)N(Cc2ccccc2)C(=NCCc2cccnc2)N[C@H]1c1ccccc1,-23.7,44.0,5.5,2.5,-4.6,-0.5,x,x
CC1(C)c2ssc(=S)c2-c2ccccc2N1C(=O)CSC1=NCCS1,10.7,51.9*,0.9,-7.1,3.1,0.0,27.4,x
CC(=O)Nc1ccc(NC(=O)c2cccc3ccccc23)cc1,-1.2,12.0,-5.4,-6.0,-0.2,0.8,x,x
CC1(C)CC(=O)C2=C(C1)N1C(=C(C#N)C2c2ccccc2Cl)N=C(N)c2ccccc21 (stereo not drawn),13.8,43.3,-1.0,9.3,0.7,1.9,x,x
COc1ccc2c(c1OC)C(=O)O[C@@H]2[C@H]1c2c(cc3c(c2OC)OCO3)CCN1C,-4.4,-13.8,1.2,-5.3,6.7,7.5,x,x
O=C(CNC(=O)C1COc2ccccc2O1)N/N=C/c1ccc(O)cc1O (stereo not drawn),8.5,50.5*,-0.7,19.5,78.2*,-0.6,38.1,70.5*
Cc1cc(C[n+]2ncsc2N)c2ncccc2c1,-3.9,98.7*,4.1,-3.8,-7.0,-3.0,17.4,x
COc1ccc(OC)c(NC(=O)NCCCCc2ccccc2)c1,13.5,0.8,1.9,4.5,20.4,-2.0,x,x
CC(=O)C1C(=O)C=C(c2cccs2)CC1c1ccccc1 (stereo not drawn),0.9,12.0,-0.6,2.7,-15.6,0.7,x,x
CCn1ncc(/C=N/N=C2\CCC3C4CCc5cc(O)ccc5C4CCC23C)c1C (stereo not drawn),u,50.7*,8.5,x,58.0,1.9,-2.8,x
COc1ccc(S(=O)(=O)N2CCCC2CNC(=O)C(=O)NCCc2ccccc2)cc1 (stereo not drawn),-12.9,59.8*,-0.6,10.8,41.3,2.1,66.7*,63.9*
CCOc1cc(NC(=O)CCl)c(OCC)cc1NC(=O)CCl,3.5,95.5*,-3.8,-2.7,-2.8,0.8,80.5*,60.4*
